High-throughput results: PubChem BioAssay, The Scripps Research Institute Molecular Screening Center
CHO-K1 Ca ag: counter-screen for M1 agonists: effect in parental CHO-K1 cells; Fluo-8 calcium fluorescence; scaled to maximal ATP response, vehicle zero; activation, % at 3 µM; 360,000 tested, 0.48% active; AID 602248, 2012; in the data active means activation above about 15%;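 further: untransfected CHO-K1 host cells lacking M1 receptor as counterscreen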
M1 antag: human M1 muscarinic receptor antagonists, primary screen, CHO-K1 cells, Fluo-8 calcium fluorescence, 1536-well; Muscarinic acetylcholine receptor M1 (Homo sapiens), P11229; CHO-K1 hM1, ACh EC80 antagonist; inhibition, % at 3 µM; 360,000 tested, 1.3% active; AID 588852, 2011;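 active means percent inhibition above its own plate's cutoff, namely the mean of that plate's compound wells plus 3 SD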;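 further: peak over basal fluorescence ratio during 140 s after agonist addition; 0% = ACh EC80 plus DMSO and 100% = DMSO alone without agonist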
Target sequence (P11229 whole entry, looked up): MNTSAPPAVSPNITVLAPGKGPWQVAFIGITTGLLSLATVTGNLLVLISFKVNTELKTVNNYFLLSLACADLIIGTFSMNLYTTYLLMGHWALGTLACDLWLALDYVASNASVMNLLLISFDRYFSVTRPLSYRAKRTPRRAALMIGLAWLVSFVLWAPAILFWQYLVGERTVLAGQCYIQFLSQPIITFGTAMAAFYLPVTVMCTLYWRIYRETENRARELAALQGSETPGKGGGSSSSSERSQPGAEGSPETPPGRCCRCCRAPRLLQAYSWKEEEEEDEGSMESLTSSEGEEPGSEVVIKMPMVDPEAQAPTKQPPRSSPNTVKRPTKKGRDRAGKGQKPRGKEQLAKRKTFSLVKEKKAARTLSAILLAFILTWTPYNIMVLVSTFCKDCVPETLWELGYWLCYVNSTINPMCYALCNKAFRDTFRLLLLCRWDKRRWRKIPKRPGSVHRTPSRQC
CHRM1 agonist: human M1 muscarinic receptor agonists, primary screen, Fluo-8 calcium fluorescence, CHO-K1 cells, HTS; CHO-K1 hM1, agonist mode; 0% DMSO, 100% acetylcholine EC100; activation, % at 3 µM; 360,000 tested, 0.33% active; AID 588814, 2011;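 active means activation above the run's mean compound activation plus 3 SD, cut at about 16% in these data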;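 further: peak over basal fluorescence ratio within a 140 s kinetic read after compound addition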
M1 PAM: human M1 muscarinic receptor positive allosteric modulators, primary screen, CHO-K1 cells, Fluo-8 calcium fluorescence, 1536-well; Muscarinic acetylcholine receptor M1 (Homo sapiens), P11229; activation, % at 3 µM; CHO-K1 hM1, ACh EC20; 0% = ACh EC20, 100% = maximal ACh; AID 588819, 2011; 360,000 tested, 0.088% active; in the data active means activation above about 19%, passing the limit was not always enough
CHO-K1 Ca PAM: nonselective calcium activators in parental CHO-K1 cells, primary screen, counter-screen for M1 PAM project, cell-based, Fluo-8 calcium fluorescence, full deck, 1536-well. ATP EC20; 0% at ATP EC20, 100% at ATP max. activation, % at 3 µM. 360,000 tested, 0.02% active. AID 602247, 2012;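 active means activation above the run cutoff, the mean activation of all test compounds plus 3 SD, cut at about 40% in these data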;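 further: peak over basal fluorescence ratio in a 140 s read after ATP addition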
CHO-K1 Ca antag: nonselective inhibitor or artifact in parental CHO-K1 cells; 360,000 tested, 0.6% active; AID 602250; ATP-induced calcium, Fluo-8 fluorescence; inhibition, % at 3 µM;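 active means inhibition above a per-plate cutoff, the plate's mean sample inhibition plus 3 SD, cut at about 24% in these data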;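 further: 0% = DMSO plus EC80 ATP and 100% = DMSO alone without ATP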
Active calls of the source: *; . = no result shown. An excerpt weighted towards active compounds, which were near 2.3% of everything screened.

SMILES	CHO-K1 Ca ag	M1 antag	CHRM1 agonist	M1 PAM	CHO-K1 Ca PAM	CHO-K1 Ca antag
Cc1cc(C)nc(/N=C(\N)N2CCCCCC2)n1	0	30*	-12	-24	10	-2
CCN1/C(=C/c2ccc3ccccc3[n+]2CC)C=Cc2ccccc21	6	48*	2	-11	-1	32*
O=C(NC1CCCC1)c1noc2c1CCCCC2	0	37*	-4	-19	11	-5
O=C(NCCc1ccccc1Cl)c1cc(COc2ccc(F)cc2F)on1	1	8	-5	-8	15	-2
CCn1cc(CN2CCCC(C(=O)Nc3cccc(-c4cc5ccccc5[nH]4)c3)C2)cn1 (stereo not given)	1	-11	-6	8	-14	10
OCC1OC(n2ccc3c(SCc4ccccc4)ncnc32)C(O)C1O (stereo not given)	3	-12	0	4	19	-10
Cc1nc2scc(C)n2c(=O)c1S(=O)(=O)NCC1CCN(Cc2ccc(Cl)cc2)CC1	1	44*	-6	-23	4	-5
COC(=O)/C(=C/c1ccco1)NC(=O)c1ccco1	0	3	-4	1	24	2
CCc1nc2ccc(C(=O)Nc3ccc(NC(C)=O)cc3)cn2c1N(C)CCCc1ccccc1	2	47*	-4	-29	6	2
O=C(NC(=S)NNC(=O)c1ccccc1O)c1ccc([N+](=O)[O-])cc1	1	2	-3	3	3	-7
c1ccc(CNc2nc(NCc3ccccc3)c3sccc3n2)cc1	28*	56*	32*	-31	-12	14
Cc1cc(C)c(S(=O)(=O)Cc2ccc(Cl)cc2)c(=O)[nH]1	-1	5	-3	2	18	5
CCOC(=O)C1CCCN(CCC(=O)Nc2cccc(C)c2)C1 (stereo not given)	0	13	43*	-19	-7	20
O=C1NC(Cc2c[nH]c3ccccc23)C(=O)N1Cc1ccccc1 (stereo not given)	1	-14	-2	12	5	-4
CC1=C(C(=O)N2CCCCCC2)CC(CC(=O)NC2CCCC2)C(=O)N1Cc1ccc(C(C)(C)C)cc1 (stereo not given)	0	.	.	.	0	-17
COc1ccc(CN(CCC(c2ccc(F)cc2)C2CCOC(C)(C)C2)C(=O)c2ccco2)cc1 (stereo not given)	5	26*	-8	-24	5	2
CCOC(=O)c1ccc2c(c1)n(CC)c(/C=C/N(C)c1ccccc1)[n+]2CC	1	19	-9	-13	11	-10
COC(=O)c1ccccc1OCCCN(C)C	0	-6	-7	5	-11	27*
CCN(CC)CC#CCC(O)(c1ccccc1)C1CCCCC1 (stereo not given)	16*	99*	-15	-38	-6	19
O=[N+]([O-])c1ccc(C[n+]2cccc3c4ccccc4ccc32)cc1	2	1	-5	0	21	-16
CCN(CC)c1ccc(CNc2nnnn2C)cc1	0	60*	-10	-30	6	-11
CC(C)n1cc(CN2CCC(Oc3ccc(C(=O)N4CCCC4)cc3)CC2)cn1	0	19	-7	-6	-20	6
CC(=O)c1c(C)oc2ccc(NS(=O)(=O)c3ccc(F)cc3C)cc12	8	28*	5	-17	-10	14
O=C(c1[nH]c(C(F)(F)F)nc1-c1ccccc1)N1CCN(c2cccc(C(F)(F)F)n2)CC1	2	-6	-6	-4	14	-17
CCOC(=O)C1CCCN(C2=NC(=O)/C(=C/c3ccc(N(C)C)cc3)S2)C1 (stereo not given)	7	2	24*	-2	1	-6
SMILES	CHO-K1 Ca ag	M1 antag	CHRM1 agonist	M1 PAM	CHO-K1 Ca PAM	CHO-K1 Ca antag
CCOC(=O)N1CCC(NC(=O)c2cc(C(=O)Nc3ccc(S(=O)(=O)N4CCCCC4)cc3)ccc2CO)CC1	19*	-5	4	8	12	-1
CCOC(=O)C1(C)CCCCN1C(=O)c1ccc(N(C)C)cc1 (stereo not given)	0	-13	0	10	-3	18
Cc1c(N2C(=O)/C(=C/c3ccccc3)SC2=S)c(=O)n(-c2ccccc2)n1C	1	13	-5	-22	8	4
COc1ccc(CC(=O)NNC(=O)c2c(-c3ccccc3Cl)noc2C)cc1OC	0	-5	-1	5	20	-14
O=C(Nc1ccc(-c2noc(CCc3ccccc3)n2)cc1)c1cccnc1	7	26*	1	-13	1	20
CC(=O)Oc1ccccc1Cn1c(C)c(C(=O)NCc2cccc(Cl)c2)sc1=O	2	-15	1	8	15	-2
COc1ccccc1NC(=O)CSCc1cc(=O)n2ccsc2n1	0	0	-4	7	3	-11
O=C(NNC(=O)c1ccccc1O)c1ccc(Cl)c(S(=O)(=O)N2CCc3ccccc32)c1	10	38*	2	-5	-11	40*
C=CCN(C)CC/C=C1\c2ccccc2CSc2ccccc21	1	91*	-6	-20	13	-2
CCCCCCCCCC[n+]1cccc(C(=O)N(CC)CC)c1	0	42*	-9	-25	9	-3
CCOc1ccc(C(=O)NC2CC3CCCC(C2)N3Cc2ccccc2)cc1 (stereo not given)	0	38*	-10	-22	-12	-3
CC1(C(=O)NS(=O)(=O)c2ccccc2Cl)CCN1C(=O)Cc1cc(F)ccc1F (stereo not given)	1	-18	-1	9	19	-20
Clc1ccc(C(c2ccccc2)N2CCNCC2)cc1 (stereo not given)	1	23	0	-10	18	-15
Cc1ccc(C(=O)NN2C(=O)CSC2=S)cc1	4	6	-5	-2	3	-8
CC(C)(C)C(=O)N1CCC[C@H]1C(O)(c1ccccc1)c1ccccc1	-1	-1	-4	1	-2	8
COc1ccc(CCn2nnnc2CN2CCN(C(=O)c3ccco3)CC2)cc1OC	14	-5	-10	9	-15	24*
O=C(NC(=S)Nc1cc(C(F)(F)F)ccc1N1CCOCC1)c1sc2ccccc2c1Cl	0	0	-6	0	-6	9
COc1ccc(/C=C/C(=O)N/C(=C\c2ccco2)C(=O)NCCc2nc3ccccc3[nH]2)cc1	1	-1	-5	-1	-12	25*
CCCCN(C(=O)c1cc(S(=O)(=O)N2CCCCCC2)ccc1OC)c1c(N)n(CCC)c(=O)[nH]c1=O	0	-6	7	16	-37	25*
